Activity calls are given as the source filed them. How the source made its calls: active means hit-call score of the fitted dose curve at least 0.9, where 1 is the maximum; inactive means score below 0.9.
Tests used:
Conditions in all cases: mRNA level, 48 h; actives raise or lower the signal
[1] = read-out: ABC Transporter (ABCB11), ABCB11 (gene 8647); assay: LTEA_HepaRG_ABCB11: Life Technologies and Expression Analysis (LTEA) Assay for ABC Transporter (ABCB11) using HepaRG (AID 2283463)
Summary of the method: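 HepaRG, 48 h exposure, 8-pt half-log CRC top 100 uM, 0.5% DMSO vehicle, duplicates. Readout: TaqMan qRT-PCR of ABCB11 mRNA, housekeeping-normalized (ACTB/GAPDH/POLR2A). Bidirectional fit vs DMSO baseline.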

[2] = read-out: ABC Transporter (ABCC2), ABCC2 (gene 1244); assay: LTEA_HepaRG_ABCC2: Life Technologies and Expression Analysis (LTEA) Assay for ABC Transporter (ABCC2) using HepaRG (AID 2283464)
Summary of the method: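 qRT-PCR (TaqMan, Fluidigm array) read-out of ABCC2 mRNA, normalized to three housekeeping genes. Differentiated HepaRG cells were treated 48 h in serum-free induction medium with 8-point half-log series from 100 uM in 0.5% DMSO; curves fitted bidirectionally relative to DMSO.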

[3] = read-out: Broad substrate specificity ATP-binding cassette transporter ABCG2 (Homo sapiens) (UniProt Q9UNQ0); assay: LTEA_HepaRG_ABCG2: Life Technologies and Expression Analysis (LTEA) Assay for ABC Transporter (ABCG2) using HepaRG (AID 2283465)
Summary of the method: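 HepaRG, 48 h exposure, 8-pt half-log series from 100 uM, 0.5% DMSO vehicle, duplicates. Readout: ABCG2 transcript by qRT-PCR (Fluidigm array), housekeeping-normalized; bidirectional curve fit relative to DMSO baseline.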

[4] = read-out: ATP-citrate lyase (ACLY), ACLY (gene 47); assay: LTEA_HepaRG_ACLY: Life Technologies and Expression Analysis (LTEA) Assay for ATP-citrate lyase (ACLY) using HepaRG (AID 2283466)
Summary of the method: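 qRT-PCR readout of ACLY transcript after 48 h chemical treatment of HepaRG cells; expression normalized to three housekeeping genes. Eight-point half-log series, highest 100 uM, 0.5% DMSO vehicle. Gain or loss fitted against DMSO baseline.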

[5] = read-out: Peroxisomal acyl-coenzyme A oxidase 1 (ACOX1) gene, ACOX1 (gene 51); assay: LTEA_HepaRG_ACOX1: Life Technologies and Expression Analysis (LTEA) Assay for Peroxisomal acyl-coenzyme A oxidase 1 (ACOX1) gene using HepaRG (AID 2283467)
Summary of the method: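 HepaRG, 48 h chemical exposure, 8-pt half-log series from 100 uM top, 0.5% DMSO vehicle, duplicates. Readout: ACOX1 mRNA by Fluidigm qRT-PCR, housekeeping-normalized; bidirectional fit vs DMSO baseline.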

[6] = read-out: Alkaline Phosphatase, Placental (ALPP) gene, ALPP (gene 250); assay: LTEA_HepaRG_ALPP: Life Technologies and Expression Analysis (LTEA) Assay for Alkaline Phosphatase, Placental (ALPP) gene using HepaRG (AID 2283468);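 on AC50: differentiated human HepaRG liver cells in serum-free induction medium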
Summary of the method: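 qRT-PCR readout of ALPP mRNA (Fluidigm TaqMan), normalized to ACTB/GAPDH/POLR2A, after 48 h chemical exposure of HepaRG cells; 8-point half-log series, top 100 uM, 0.5% DMSO vehicle. Bidirectional curve fit versus DMSO baseline.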

[7] = read-out: Bcl-2 (BAD) gene, BAD (gene 572); assay: LTEA_HepaRG_BAD: Life Technologies and Expression Analysis (LTEA) Assay for Bcl-2 (BAD) gene using HepaRG (AID 2283469)
Summary of the method: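 HepaRG, 48 h exposure, 8-pt half-log curve from 100 uM in 0.5% DMSO, duplicates. Readout: TaqMan qRT-PCR for BAD mRNA, housekeeping-normalised (ACTB/GAPDH/POLR2A); gain or loss fitted against DMSO baseline.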

[8] = read-out: Bcl-2 (BAX) gene, BAX (gene 581); assay: LTEA_HepaRG_BAX: Life Technologies and Expression Analysis (LTEA) Assay for Bcl-2 (BAX) gene using HepaRG (AID 2283470)
Summary of the method: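 Gene expression measured by Fluidigm qRT-PCR with three housekeeping genes for normalisation. HepaRG cells, plated 48 h beforehand, treated 48 h at up to 100 uM (8-point, half-log) in 0.5% DMSO. Bidirectional fitting versus DMSO.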

[9] = read-out: adenosine kinase (ADK) gene, ADK (gene 132); assay: LTEA_HepaRG_ADK: Life Technologies and Expression Analysis (LTEA) Assay for adenosine kinase (ADK) gene using HepaRG (AID 2283471)
Summary of the method: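 ADK expression quantified by qRT-PCR, normalised to three housekeeping genes, after 48 h exposure of HepaRG cells to eight concentrations (top 100 uM, half-log steps, duplicate, 0.5% DMSO). Up- or down-regulation fitted relative to vehicle.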

[10] = read-out: Alpha-fetoprotein (AFP) gene, AFP (gene 174); assay: LTEA_HepaRG_AFP: Life Technologies and Expression Analysis (LTEA) Assay for Alpha-fetoprotein (AFP) gene using HepaRG (AID 2283472)
Summary of the method: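 AFP transcript measured by TaqMan qRT-PCR with three housekeeping genes for normalization, after 48 h chemical treatment of HepaRG cells (top 100 uM, half-log steps, 0.5% DMSO). Gain or loss fitted against vehicle.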

BCL2L11 (gene 10018) = assay: LTEA_HepaRG_BCL2L11: Life Technologies and Expression Analysis (LTEA) Assay for Bcl-2 (BCL2L11) gene using HepaRG (AID 2283473)
Summary of the method: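 HepaRG, 48 h exposure, 8-pt half-log series from 100 uM in 0.5% DMSO, duplicates; qRT-PCR (Fluidigm TaqMan) for BCL2L11, housekeeping-normalized; bidirectional curve fit relative to DMSO baseline.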

[11] = read-out: Apoptosis regulator Bcl-2 (Homo sapiens) (UniProt P10415); assay: LTEA_HepaRG_BCL2: Life Technologies and Expression Analysis (LTEA) Assay for Bcl-2 gene using HepaRG (AID 2283475)
Summary of the method: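 qRT-PCR of BCL2 transcript, normalized to three housekeeping genes (ACTB, GAPDH, POLR2A), after 48 h chemical exposure of HepaRG cells; concentrations top 100 uM with half-log dilutions, 0.5% DMSO vehicle, duplicates; changes up or down fitted relative to vehicle.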

[12] = read-out: Bcl-2 (BID) gene, BID (gene 637); assay: LTEA_HepaRG_BID: Life Technologies and Expression Analysis (LTEA) Assay for Bcl-2 (BID) gene using HepaRG (AID 2283476)
Summary of the method: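 Duplicate 48 h treatments of HepaRG cells in serum-free induction medium spanned 100 uM downward in half-log steps, 0.5% DMSO. Transcript change quantified by qRT-PCR against three housekeeping genes, fitted up or down versus DMSO.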

Caspase-3 (Homo sapiens) = Caspase-3 (Homo sapiens) (UniProt P42574); assay: LTEA_HepaRG_CASP3: Life Technologies and Expression Analysis (LTEA) Assay for cysteine-aspartic acid protease (CASP3) using HepaRG (AID 2283477)
Summary of the method: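 HepaRG, 48 h exposure, 8 conc. (top 100 uM, half-log steps, duplicate), 0.5% DMSO vehicle; qRT-PCR of CASP3 transcript, housekeeping-normalised (ACTB/GAPDH/POLR2A); bidirectional curve fit vs DMSO baseline.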

[13] = read-out: Cytochrome P450 (CYP24A1), CYP24A1 (gene 1591); assay: LTEA_HepaRG_CYP24A1: Life Technologies and Expression Analysis (LTEA) Assay for Cytochrome P450 (CYP24A1) using HepaRG (AID 2283478)
Summary of the method: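 qRT-PCR read-out: CYP24A1 transcript levels normalized to three housekeeping genes, bidirectional curve fits against 0.5% DMSO baseline. Human HepaRG cells treated 48 h with chemicals at eight concentrations from 100 uM in half-log steps.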

[14] = read-out: cysteine-aspartic acid protease (CASP8), CASP8 (gene 841); assay: LTEA_HepaRG_CASP8: Life Technologies and Expression Analysis (LTEA) Assay for cysteine-aspartic acid protease (CASP8) using HepaRG (AID 2283480)
Summary of the method: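 qRT-PCR readout of CASP8 mRNA, normalized to three housekeeping genes, after 48 h chemical exposure of HepaRG cells; 8-point half-log series, top 100 uM, 0.5% DMSO vehicle. Bidirectional curve fitting against DMSO baseline.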

[15] = read-out: Cytochrome P450 (CYP2B6), CYP2B6 (gene 1555); assay: LTEA_HepaRG_CYP2B6: Life Technologies and Expression Analysis (LTEA) Assay for Cytochrome P450 (CYP2B6) using HepaRG (AID 2283481)
Summary of the method: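 Read-out is CYP2B6 mRNA by TaqMan qRT-PCR, normalized to three housekeeping genes and fitted bidirectionally against 0.5% DMSO baseline. Human HepaRG cells received test chemicals for 48 h, top concentration 100 uM, half-log dilutions.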

[16] = read-out: Cytochrome P450 2C19 (Homo sapiens) (UniProt P33261); assay: LTEA_HepaRG_CYP2C19: Life Technologies and Expression Analysis (LTEA) Assay for CYP2C19 using HepaRG (AID 2283482)
Summary of the method: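 HepaRG, 48 h chemical exposure, 8-pt half-log series from 100 uM in 0.5% DMSO, duplicates. Readout: CYP2C19 mRNA by TaqMan qRT-PCR, housekeeping-normalized. Bidirectional fit vs DMSO baseline; phenobarbital 1mM as induction control.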

[17] = read-out: Apolipoprotein A-V (APOA5) gene, APOA5 (gene 116519); assay: LTEA_HepaRG_APOA5: Life Technologies and Expression Analysis (LTEA) Assay for Apolipoprotein A-V (APOA5) gene using HepaRG (AID 2283474)
Summary of the method: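 HepaRG, 48 h chemical exposure in serum-free induction medium, 8-pt half-log series (top 100 uM), 0.5% DMSO vehicle, duplicates. Readout: APOA5 mRNA by qRT-PCR, housekeeping-normalized; bidirectional fit vs DMSO baseline.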

[18] = read-out: Cytochrome P450 (CYP1A2), CYP1A2 (gene 1544); assay: LTEA_HepaRG_CYP1A2: Life Technologies and Expression Analysis (LTEA) Assay for Cytochrome P450 (CYP1A2) using HepaRG (AID 2283479)
Summary of the method: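 HepaRG, 48 h exposure, top 100 uM, half-log 8-pt, 0.5% DMSO vehicle, duplicates. Readout: TaqMan qRT-PCR of CYP1A2 mRNA, housekeeping-normalized (ACTB/GAPDH/POLR2A). Gain/loss fit relative to DMSO baseline.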

Measured: AC50

Broad substrate specificity ATP-binding cassette transporter ABCG2 (Homo sapiens), sequence (Q9UNQ0 whole entry, looked up): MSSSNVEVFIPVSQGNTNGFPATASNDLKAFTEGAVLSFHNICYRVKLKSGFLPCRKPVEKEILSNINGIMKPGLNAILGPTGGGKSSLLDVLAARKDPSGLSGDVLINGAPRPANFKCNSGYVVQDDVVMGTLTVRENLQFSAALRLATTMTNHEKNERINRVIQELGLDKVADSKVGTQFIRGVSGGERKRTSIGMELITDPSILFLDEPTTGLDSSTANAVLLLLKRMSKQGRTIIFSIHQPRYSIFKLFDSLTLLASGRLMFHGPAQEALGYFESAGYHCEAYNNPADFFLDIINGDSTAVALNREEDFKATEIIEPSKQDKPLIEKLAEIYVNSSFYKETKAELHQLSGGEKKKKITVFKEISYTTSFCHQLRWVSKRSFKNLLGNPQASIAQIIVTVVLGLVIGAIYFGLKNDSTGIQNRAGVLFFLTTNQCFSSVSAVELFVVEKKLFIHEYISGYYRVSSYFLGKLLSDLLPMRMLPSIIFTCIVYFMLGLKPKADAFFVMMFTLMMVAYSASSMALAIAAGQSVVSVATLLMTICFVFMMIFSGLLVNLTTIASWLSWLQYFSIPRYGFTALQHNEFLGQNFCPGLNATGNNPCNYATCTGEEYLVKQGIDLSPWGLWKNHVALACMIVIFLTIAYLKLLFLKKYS
Apoptosis regulator Bcl-2 (Homo sapiens), sequence (P10415 whole entry, looked up): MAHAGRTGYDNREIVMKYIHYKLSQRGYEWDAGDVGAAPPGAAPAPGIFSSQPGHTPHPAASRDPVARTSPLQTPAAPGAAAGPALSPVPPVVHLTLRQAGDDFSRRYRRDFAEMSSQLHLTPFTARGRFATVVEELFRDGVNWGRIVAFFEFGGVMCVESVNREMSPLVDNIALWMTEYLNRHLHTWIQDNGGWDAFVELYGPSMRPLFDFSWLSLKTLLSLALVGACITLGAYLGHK
Cytochrome P450 2C19 (Homo sapiens), sequence (P33261 whole entry, looked up): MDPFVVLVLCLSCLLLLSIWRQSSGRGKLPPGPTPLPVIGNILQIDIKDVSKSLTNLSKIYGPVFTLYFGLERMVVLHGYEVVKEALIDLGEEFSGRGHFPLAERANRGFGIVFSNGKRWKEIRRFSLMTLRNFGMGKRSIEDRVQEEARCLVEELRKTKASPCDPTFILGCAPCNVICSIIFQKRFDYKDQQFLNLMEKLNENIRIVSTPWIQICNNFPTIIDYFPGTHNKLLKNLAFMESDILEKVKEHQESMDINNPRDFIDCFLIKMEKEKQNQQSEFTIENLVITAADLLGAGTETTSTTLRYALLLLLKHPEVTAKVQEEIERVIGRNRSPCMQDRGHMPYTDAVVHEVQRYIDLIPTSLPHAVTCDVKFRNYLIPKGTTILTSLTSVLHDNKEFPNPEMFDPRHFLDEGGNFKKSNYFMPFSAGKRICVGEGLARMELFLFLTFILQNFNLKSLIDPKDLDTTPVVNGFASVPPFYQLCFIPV
Caspase-3 (Homo sapiens), sequence (P42574 whole entry, looked up): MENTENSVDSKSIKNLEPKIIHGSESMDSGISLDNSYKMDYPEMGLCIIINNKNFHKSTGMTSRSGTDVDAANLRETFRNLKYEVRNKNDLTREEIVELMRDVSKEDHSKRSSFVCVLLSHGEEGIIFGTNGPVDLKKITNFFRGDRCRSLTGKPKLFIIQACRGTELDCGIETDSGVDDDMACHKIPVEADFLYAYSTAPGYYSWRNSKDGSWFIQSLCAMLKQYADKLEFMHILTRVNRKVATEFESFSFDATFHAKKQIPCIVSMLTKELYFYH

C=CCCCCCCCCCCCC
not listed: [17] | [18]
inactive: all other assays above

O=C(O)c1cccnc1
not listed: BCL2L11 (gene 10018) | [15]
inactive: all other assays above

c1ccc2occc2c1
not listed: [15] | [17] | [18]
inactive: all other assays above

CCCCc1nc2cccnc2n1Cc1ccc(-c2ccccc2-c2nnn[nH]2)cc1
active: [1] 89.8 µM | [2] 50 µM | [3] 27.1 µM | [6] 15.5 µM | [10] 33.2 µM | [15] 10.4 µM
inactive: all other assays above

CS(=O)(=O)c1ccc([C@@H](C[C@H]2CCC(=O)C2)C(=O)Nc2cnccn2)cc1Cl
active: [1] 11 µM | [2] 12.5 µM | [3] 1.29 µM | [6] 2.94 µM | [7] 1.23 µM | [8] 25.4 µM | [9] 0.952 µM | [10] 0.908 µM | BCL2L11 (gene 10018) 1.15 µM | [17] 50 µM | [11] 16.1 µM | [12] 2.25 µM | Caspase-3 (Homo sapiens) 0.843 µM | [14] 1.2 µM | [16] 1.38 µM
inactive: [4] | [5]

CCCCCCCC(=O)OC
not listed: [15] | [17]
inactive: all other assays above

CC(=O)OC1CC(C)OC(C)O1 (centres undefined)
active: [18] 50 µM
not listed: [15]
inactive: all other assays above

CC(C)NCC(O)c1ccc(O)c(O)c1 (centres undefined)
inactive: [7] | [8] | [9] | BCL2L11 (gene 10018) | [17] | Caspase-3 (Homo sapiens) | [13] | [14]
active: [1] 0.147 µM | [2] 0.128 µM | [3] 0.156 µM | [4] 0.182 µM | [5] 0.224 µM | [6] 0.0927 µM | [10] 0.261 µM | [11] 0.239 µM | [18] 0.204 µM

CC(=O)CC(c1ccccc1)c1c(O)c2ccccc2oc1=O (centres undefined)
active: [4] 50 µM | [15] 29.7 µM | [16] 5.47 µM
not listed: [18]
inactive: all other assays above

O=C(NS(=O)(=O)/C=C/c1cccs1)c1ccc(F)cc1Br
active: [1] 50 µM | [2] 7.3 µM | [3] 9.27 µM | [10] 50 µM | [16] 13 µM
not listed: [18]
inactive: all other assays above

O=[Si]=O
active: [18] 50 µM
not listed: [15] | [17]
inactive: all other assays above

CC(=O)S[C@H](C(=O)N[C@H]1Cc2ccccc2[C@H]2CCC[C@@H](C(=O)O)N2C1=O)C(C)C
not listed: [15] | [17] | [18]
inactive: all other assays above

CCOCCOCCO
not listed: BCL2L11 (gene 10018)
inactive: all other assays above

O=C1OC(c2ccc(O)cc2)(c2ccc(O)cc2)c2ccccc21
active: [1] 69.8 µM | [3] 79.2 µM | [5] 50 µM | [10] 77.4 µM | [11] 50 µM | [15] 84.7 µM | [16] 76.9 µM
not listed: [17] | [18]
inactive: all other assays above

From PubChem BioAssay (EPA / NIEHS)
